This is a sample that favours compounds with a hit; in the whole collection about 1.5% have one here.
Coupling enz = inhibits coupling enzyme system, counter-screen for aldolase hits; coupling enzyme system counterscreen, AmpLite Red fluorescence; activity change, negative = inhibition, % at 58.2 µM, hits read low; hit rate 0.67% among 290,000; AID 2472; in the data active = activity change below about -30%
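Compounds tested against the coupling enzymes alone at 57.5 uM final; readout was AmpLite Red fluorescence (525/598 nm) after 20 min at RT.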
Eya2 inh = Eya2 (human) phosphatase inhibition. O00167. hit rate 0.006% among 330,000. Potency, µM (highest dose often 76.9 µM), for inactives: at the top dose activity, negative = inhibition, hits mostly inhibitors. recombinant Eya2, OMFP fluorescence dephosphorylation (OMFP is methylfluorescein phosphate); also: potency is read from the fitted curve at half-maximal effect
Target sequence (O00167 whole entry, looked up): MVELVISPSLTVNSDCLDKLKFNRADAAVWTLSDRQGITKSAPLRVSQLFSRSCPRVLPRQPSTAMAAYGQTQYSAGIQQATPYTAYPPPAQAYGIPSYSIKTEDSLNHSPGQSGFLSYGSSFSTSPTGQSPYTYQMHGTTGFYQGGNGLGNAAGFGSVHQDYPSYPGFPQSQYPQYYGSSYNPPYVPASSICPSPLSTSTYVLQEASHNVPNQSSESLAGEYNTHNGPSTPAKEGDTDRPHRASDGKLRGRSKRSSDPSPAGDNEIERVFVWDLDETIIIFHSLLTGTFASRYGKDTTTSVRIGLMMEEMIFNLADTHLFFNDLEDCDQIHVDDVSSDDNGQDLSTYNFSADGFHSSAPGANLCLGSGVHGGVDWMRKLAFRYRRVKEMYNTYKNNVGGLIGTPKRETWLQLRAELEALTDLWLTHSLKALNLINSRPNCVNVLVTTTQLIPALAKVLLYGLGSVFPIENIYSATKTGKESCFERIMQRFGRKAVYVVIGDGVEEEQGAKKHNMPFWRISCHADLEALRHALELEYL
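Eya2 protein (added as 0.2 uM solution) was preincubated with compound for 10 min at ambient temperature in 50 mM HEPES pH 7.5, 50 mM NaCl, 5 uM MgCl2, 0.05% BSA, 1 mM DTT. OMFP (added at 50 uM) then reacted 10 min; fluorescence read at 485/525 nm.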
TrxR1 inh = rat TrxR1 inhibition. recombinant rTrxR1, NADPH fluorescence consumption, selenite substrate. hit rate 1% among 390,000. Potency, µM (top dose mostly 114 µM), for the others: at the top dose activity change, negative = inhibition, usual class: inhibitors. AID 588453. O89049; also: potency is read from the fitted curve at half-maximal effect; nearly all actives have a fitted effect of over 65% in size
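Rat TrxR1 (90 nM in the dispensed reagent) was pre-reduced with 400 uM NADPH for 5 min at room temperature, then incubated with compound for 15 min. After 400 uM selenite was added, NADPH fluorescence (Ex 340/Em 450 nm) was followed for 8 min.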
mIDH1 inhibitor = inhibitors of human mutant IDH1 R132H | IDH1-R132H enzyme, NADPH consumption, diaphorase/resazurin fluorescence | hit rate 0.093% among 390,000 | Potency, µM (series often up to 76.6 µM), for inactives: top-dose activity change, negative = inhibition, hits mostly inhibitors | O75874; also: potency is read from the fitted curve at half-maximal effect; nearly all actives have a fitted effect of over 65% in size
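IDH1-R132H (0.5 ug/mL dispensed) in pH 7.5 Tris buffer was preincubated 30 min with compound, then given a substrate mix of 0.016 mM NADPH and 2 mM alpha-KG for 80 min at room temperature; remaining NADPH was read by diaphorase/resazurin fluorescence.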
TrxR1 substrate = substrates of rat thioredoxin reductase 1 | hit rate 0.01% among 390,000 | O89049 | purified TrxR1 substrate turnover, NADPH consumption readout | Potency, µM (highest dose often 114 µM), for inactives: top-dose activity change, negative = substrate turnover; also: potency is read from the fitted curve at half-maximal effect; nearly all actives have a fitted effect of over 50% in size
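Rat TrxR1, dispensed at 90 nM, was prereduced with 400 uM NADPH (final) for 5 min at ~22 deg C, then incubated with compound 15 min before 400 uM selenite. A first-read NADPH fluorescence drop versus no-compound background flagged substrates.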
An asterisk follows results filed as active; ? = inconclusive; · = no result shown; [ ] = remark or other dose. Unless noted, calls follow the shape of the dose curve; as a rule, active = well fitted curve in the direction sought with a large enough effect; inconclusive = small, poorly fitted or top-dose-only effect, or another doubt; inactive = no such curve, though single readings can be large; an effect the other way counts as inactive or inconclusive. % is scaled to controls: 0 for no effect and ±100 for the full control effect.

SMILES | Coupling enz | Eya2 inh | TrxR1 inh | mIDH1 inhibitor | TrxR1 substrate
COc1ccc(Oc2nnc(-c3ccc(C)cc3)c3ccccc23)cc1 | 3.9 | 12.7% | 31.3% | -2.5% | 7.6%
S=C(NCCCc1cnc[nH]1)NCCCN(Cc1ccc(Cl)cc1)c1ncc(Br)cn1 | · | · | -8.0% | · | -7.6%
C[C@H]1Cc2c(-c3ccccc3)nc3c(c2CO1)CN(C(=O)c1ccco1)CC3 | -0.5 | · | · | · | ·
Cc1[nH]c2ccccc2c1C(c1c[nH]c2ccccc12)c1c(C)[nH]c2ccccc12 | · | · | ? | · | -6.6%[0.0914 µM]
CCCCCC(O)c1ccc([C@H]2CCC(=O)[C@@H]2CCCCCCC(=O)O)cc1 (some centres undefined) | 6.2 | · | · | · | ·
CCOC(=O)c1cc([N+](=O)[O-])cc([N+](=O)[O-])c1Sc1ncnc2nc[nH]c12 | · | · | 0.447µM* | 1.4% | 0.4%[57.1 µM]
Cc1ccc(S(=O)(=O)/N=C2\C=C(Nc3ccc(O)cc3)C(=O)c3ccccc32)cc1 | · | -5.8% | ? | 18.5% | -10.9%
CN1C(=O)CC(c2ccco2)Sc2ccccc21 (centres undefined) | 4.7 | -2.1% | 56.2µM* | 5.7% | -7.9%
COc1ccc(C2Nc3ccccc3C(=O)N2Cc2ccco2)cc1COc1c(C)cccc1C (centres undefined) | · | · | 20µM* | · | 18.0%
CCc1ccc(S(=O)(=O)Nc2cc(SCC(=O)O)c(O)c3ccccc23)cc1 | -42.2* | 5.0% | -11.8% | 11.3% | -12.2%
CC(=O)Nc1cccc(C(=O)/C=C/c2ccc[nH]2)c1 | -4.8 | -1.1% | 70.8µM* | 7.3% | -2.9%
COc1ccc(OC)c(NS(=O)(=O)c2cc3c(cc2Cl)N(C(C)=O)CCO3)c1 | · | · | 17.8µM* | 2.0% | 9.0%[11.4 µM]
Cc1sc2ccccc2[n+]1CCCCBr | · | · | 179.4% | · | 5.4%
COC(=O)N1C(=O)[C@@](CC(C)C)(c2ccccc2)N1C(=O)OC | -0.3 | 13.5% | · | · | ·
Cc1cc(C)nc(NN2C(=O)C=CC2=O)n1 | 4.3 | -8.5% | 7.94µM* | 3.6% | 11.6%
COc1ccccc1NC(=O)CSc1ccc(-c2ccco2)nn1 | · | 9.3% | 50.1µM* | 7.3% | -6.7%
COC(=O)c1ccccc1NC(=O)CSc1nc(C)cc(C)n1 | 0.4 | -21.5% | 5.1%[57.1 µM] | 12.0% | 3.9%[57.1 µM]
c1ccc(-c2nnc(-c3ccccc3)nn2)cc1 | -0.4 | 1.4% | 15.5% | 4.6% | 3.3%
CCC(c1nnnn1Cc1ccccc1)N(Cc1ccccc1)Cc1cc2cc(C)ccc2[nH]c1=O (centres undefined) | · | · | 0.4% | · | -1.5%
CSc1sc(-c2n[nH]c(=S)n2C)c2c1C=CCC2 | -33.7* | 3.2% | -15.6%[57.1 µM] | -3.0% | 3.7%
COc1cccc2nc3cc(C)c(C)cc3nc12 | -38.9* | -16.4% | ? | 13.4% | ?
COc1ccc(CCn2c(=N)c(S(=O)(=O)c3ccccc3)cc3c(=O)n4ccccc4nc32)cc1 | -2.4 | 1.6% | 19.0% | 3.0% | -1.1%
O=C(c1ccc(S(=O)(=O)Cc2ccccc2Cl)c([N+](=O)[O-])c1)N1CCOCC1 | -2.4 | 6.8% | 14.1µM* | -6.6% | 4.3%
O=C1C=C[C@@H](O)[C@H]2[C@@H]3C(=O)N(C[C@@H]4CCCO4)C(=O)[C@@H]3CC[C@H]12 | 0.8 | · | · | · | ·
CC1(C)C[C@](C)(C(=O)c2ccccc2)C=C1c1ccccc1 | 3.9 | · | · | · | ·
SMILES | Coupling enz | Eya2 inh | TrxR1 inh | mIDH1 inhibitor | TrxR1 substrate
O=C(Nc1cccnc1Cl)c1cnn2c1NC(=C1CC1)C=C2C(F)F | · | · | 0.0% | · | 2.8%
Cc1[nH]c2ccccc2c1CCNC(=O)c1ccc2c(c1[N+](=O)[O-])C(=O)c1ccccc1C2=O | -29.1 | 2.8% | -19.6% | 4.1% | -6.4%
Cc1cc2c(cc1C)N(C(=O)CCl)CCN2C(=O)CCl | · | · | 1.12µM* | -1.6% | 1.8%[57.1 µM]
CCN(CC)S(=O)(=O)c1ccc(OC)c(NC(=O)/C=C/c2ccco2)c1 | 0.3 | -8.6% | 17.8µM* | -0.8% | -4.3%
NC1=C(Cl)C(=O)c2ccccc2C1=O | · | · | 12.6µM* | -3.8% | -10.5%
CCOc1cccc(C2C(C#N)=C(N)Oc3cc(C)[nH]c(=O)c32)c1OCC (centres undefined) | 3.3 | ? | 26.5% | -8.2% | 0.0%
COc1ccccc1-c1cn(-c2ccccc2)c(=S)[nH]1 | -3.9 | -3.5% | -7.6% | 4.5% | 12.8%

Bioassay records (PubChem)
